Laboratory results taken from PubChem BioAssay (NCATS).
Records with an inconclusive call do not appear. Activity calls are given as the source filed them. Unless noted, calls come from the whole dose curve.

Tests used:
[1] = molecular target: Alpha-galactosidase (Coffea arabica) (UniProt Q42656); test: Counterscreen for Glucocerebrosidase Inhibitors: qHTS Assay for Coffee Bean alpha-Galactosidase at pH 4.5 (AID 957; active = well fitted curve in the direction sought with a large enough effect; an effect the other way counts as inactive or inconclusive;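 note: series mostly up to about 77 µM; plate controls were enzyme alone for no effect and no enzyme for full effect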)
Outline: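 Fluorogenic read-out: 4-methylumbelliferone at Ex 365/Em 440 nm after NaOH/glycine stop (pH 10). Enzyme 2 nM, 4-MU-alpha-galactoside 80 uM, citrate buffer pH 4.5, 20 min RT; normalized to no-enzyme and enzyme controls.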

[2] = molecular target: Alpha-galactosidase (Coffea arabica) (UniProt Q42656); test: Counterscreen for Glucocerebrosidase Inhibitors: qHTS Assay for Coffee Bean alpha-Galactosidase at pH 5.9 (AID 998; active = well fitted curve in the direction sought with a large enough effect; an effect the other way counts as inactive or inconclusive;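 note: plate controls were uninhibited enzyme for no effect and no-enzyme basal signal for full effect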)
Outline: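 Fluorogenic 4-MU substrate hydrolysis, 80 uM substrate and 2 nM coffee bean alpha-galactosidase, pH 5.9 citrate buffer, 20 min at room temperature, then NaOH/glycine stop. Titration 0.7 nM–77 uM, normalized to no-enzyme and enzyme controls, AC50 via Hill equation.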

[3] = Validation screen for inhibitors of Lassa infection (AID 463096); note: % is set by controls: 0 for no effect and ±100 for the full control effect
[4] = Inducers of the Endoplasmic Reticulum Stress Response (ERSR) in human glioma: Validation (AID 504836; active = well fitted curve in the direction sought with a large enough effect; an effect the other way counts as inactive or inconclusive; note: 0% is about no effect)
Outline: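 ERSR induction read as luciferase luminescence (Bright-Glo, 10 min at room temperature) in stably transfected human U87-MG glioma cells exposed to compounds for 16 h, using GRP78 as sensor.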

[5] = qHTS for Inhibitors of the Functional Ribonucleoprotein Complex (vRNP) of Lassa (LASV) Arenavirus: LASV Primary Screen - GLuc reporter signal (AID 1347082; calls by dose curve; tested in HEK293 reporter line; note: series mostly up to about 57 µM; % is set by controls: 0 for no effect and ±100 for the full control effect; nearly all actives have a fitted effect of over 60% in size)
[6] = qHTS for Inhibitors of the Functional Ribonucleoprotein Complex (vRNP) of Lassa (LASV) Arenavirus: Viability assay - alamar blue signal for LASV Primary Screen (AID 1347083; calls by dose curve; tested in HEK293 reporter line; note: series mostly up to about 57 µM; % is set by controls: 0 for no effect and ±100 for the full control effect; nearly all actives have a fitted effect of over 80% in size)
[7] = qHTS for Inhibitors of the Functional Ribonucleoprotein Complex (vRNP) of Lymphocytic Choriomeningitis Arenaviruses (LCMV): Viability assay - alamar blue signal for LCMV Primary Screen (AID 1347085; calls by dose curve; tested in HEK293 reporter line; note: series mostly up to about 57 µM; % is set by controls: 0 for no effect and ±100 for the full control effect; nearly all actives have a fitted effect of over 80% in size)
[8] = molecular target: Nucleoprotein (Lymphocytic choriomeningitis virus (strain Armstrong)) (UniProt P09992); test: qHTS for Inhibitors of the Functional Ribonucleoprotein Complex (vRNP) of Lymphocytic Choriomeningitis Arenaviruses (LCMV): LCMV Primary Screen - GLuc reporter signal (AID 1347086); note: series mostly up to about 57 µM; % is set by controls: 0 for no effect and ±100 for the full control effect; nearly all actives have a fitted effect of over 70% in size
[9] = molecular target: Bile acid receptor (Homo sapiens) (UniProt Q96RI1); test: qHTS assay for small molecule agonists of farnesoid X receptor signaling (AID 588527); details: HEK293T FXR-UAS-bla, beta-lactamase ratio, 16 h; activation: stronger effect = higher value;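 note: series mostly up to about 77 µM; 0% = vehicle basal and 100% = reference agonist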
Outline: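 FXR-UAS-bla HEK293T, 10% dialyzed FBS; cpds up to 92 uM titration, 16 h 37 C; CCF4 dye 2 h RT; fluorescence. Normalized to chenodeoxycholic acid 100 uM (100%) and DMSO (0%); Hill fit gives EC50, efficacy.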

[10] = molecular target: Nuclear receptor ROR-gamma (Homo sapiens) (UniProt P51449); test: qHTS assay for small molecule antagonists of the retinoid-related orphan receptor gamma (ROR-gamma) signaling pathway (AID 651802; active = well fitted curve in the direction sought with a large enough effect; an effect the other way counts as inactive or inconclusive;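 note: CHO cells with doxycycline-induced ROR-gamma expression; luciferase reporter luminescence driven by ROR response element; series mostly up to about 92 µM; % is set by controls: 0 for no effect and ±100 for the full control effect; nearly all actives have a fitted effect of over 60% in size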)
Outline: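 Luciferase read-out: ONE-Glo luminescence after 30 min at room temperature, following 16hr doxycycline induction at 37C, 5% CO2 of CHO cells with TET-inducible ROR and RORE-LUC reporter; decreased luminescence = reduced reporter activity.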

[11] = molecular target: Arylsulfatase A (Homo sapiens) (UniProt P15289); test: qHTS screen for enhancers of Arylsulfatase A (ASA1): LOPAC Validation Assay (AID 720538; active = well fitted curve in the direction sought with a large enough effect; an effect the other way counts as inactive or inconclusive; note: 0% is about no effect)
Outline: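 Read-out: fluorescence at Ex=525/Em=598 nm after 1N NaOH final stop. Patient fibroblasts carrying ASA-I179S had 48h compound exposure, then 14h room-temperature pNCS hydrolysis (0.5mM final) in lysis buffer. Signal increase = enhanced activity.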

[12] = qHTS Assay for Identifying Gametocytocidal Compounds (AID 743244; active = well fitted curve in the direction sought with a large enough effect; an effect the other way counts as inactive or inconclusive;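 note: % is set by controls: 0 for no effect and ±100 for the full control effect; actives lower the fluorescent signal which means gametocytes are killed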); details: P. falciparum 3D7 stage III-V gametocytes, alamarBlue, 72 h; max response: stronger effect = lower value
Outline: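 Compounds are pinned into medium, gametocytes (stage III–V, 3D7, 20,000 cells/well) added, and plates held 72 h at 37 °C in 5% CO2. AlamarBlue follows for 24 h before fluorescence reading.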

Chain of Nucleoprotein (Lymphocytic choriomeningitis virus (strain Armstrong)) (P09992 whole entry, looked up): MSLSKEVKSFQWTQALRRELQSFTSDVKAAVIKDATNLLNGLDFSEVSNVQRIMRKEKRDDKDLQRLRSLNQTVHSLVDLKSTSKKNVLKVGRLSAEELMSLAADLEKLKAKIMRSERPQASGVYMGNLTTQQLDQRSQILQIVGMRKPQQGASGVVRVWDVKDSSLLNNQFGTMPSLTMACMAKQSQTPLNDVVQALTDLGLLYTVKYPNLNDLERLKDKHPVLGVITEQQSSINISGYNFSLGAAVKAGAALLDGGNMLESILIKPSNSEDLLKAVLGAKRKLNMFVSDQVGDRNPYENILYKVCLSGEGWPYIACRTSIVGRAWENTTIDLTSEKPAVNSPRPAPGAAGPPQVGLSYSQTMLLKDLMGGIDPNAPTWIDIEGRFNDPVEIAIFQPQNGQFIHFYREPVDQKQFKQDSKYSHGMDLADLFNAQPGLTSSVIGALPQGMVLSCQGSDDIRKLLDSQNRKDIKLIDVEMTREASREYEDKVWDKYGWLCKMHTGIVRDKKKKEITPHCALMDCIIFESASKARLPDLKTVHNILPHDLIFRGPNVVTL
Chain of Alpha-galactosidase (Coffea arabica) (Q42656 whole entry, looked up): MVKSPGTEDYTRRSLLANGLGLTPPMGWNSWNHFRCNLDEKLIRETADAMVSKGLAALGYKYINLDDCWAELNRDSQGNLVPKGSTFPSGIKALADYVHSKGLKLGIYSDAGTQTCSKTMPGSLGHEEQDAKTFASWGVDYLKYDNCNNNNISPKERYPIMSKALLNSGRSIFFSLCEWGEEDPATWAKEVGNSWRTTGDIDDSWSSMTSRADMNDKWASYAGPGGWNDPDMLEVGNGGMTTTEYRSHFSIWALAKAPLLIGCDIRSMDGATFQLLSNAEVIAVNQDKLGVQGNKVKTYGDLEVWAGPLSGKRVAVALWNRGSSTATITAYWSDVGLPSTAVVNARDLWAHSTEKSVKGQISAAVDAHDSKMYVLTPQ
Chain of Nuclear receptor ROR-gamma (Homo sapiens) (P51449 whole entry, looked up): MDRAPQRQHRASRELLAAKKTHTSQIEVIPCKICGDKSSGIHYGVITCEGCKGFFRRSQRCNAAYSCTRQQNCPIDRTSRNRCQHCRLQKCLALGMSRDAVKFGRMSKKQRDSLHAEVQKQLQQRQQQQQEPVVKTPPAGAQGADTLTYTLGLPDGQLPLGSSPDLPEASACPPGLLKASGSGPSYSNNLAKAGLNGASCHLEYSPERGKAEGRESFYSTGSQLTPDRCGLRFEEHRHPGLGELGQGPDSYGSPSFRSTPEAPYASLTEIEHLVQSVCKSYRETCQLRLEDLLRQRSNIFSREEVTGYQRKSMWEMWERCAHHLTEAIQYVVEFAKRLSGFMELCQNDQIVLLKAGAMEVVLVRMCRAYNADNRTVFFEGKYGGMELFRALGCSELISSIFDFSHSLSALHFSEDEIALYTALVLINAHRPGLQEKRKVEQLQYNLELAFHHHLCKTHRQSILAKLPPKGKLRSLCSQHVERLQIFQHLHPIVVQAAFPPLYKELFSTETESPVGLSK
Chain of Arylsulfatase A (Homo sapiens) (P15289 whole entry, looked up): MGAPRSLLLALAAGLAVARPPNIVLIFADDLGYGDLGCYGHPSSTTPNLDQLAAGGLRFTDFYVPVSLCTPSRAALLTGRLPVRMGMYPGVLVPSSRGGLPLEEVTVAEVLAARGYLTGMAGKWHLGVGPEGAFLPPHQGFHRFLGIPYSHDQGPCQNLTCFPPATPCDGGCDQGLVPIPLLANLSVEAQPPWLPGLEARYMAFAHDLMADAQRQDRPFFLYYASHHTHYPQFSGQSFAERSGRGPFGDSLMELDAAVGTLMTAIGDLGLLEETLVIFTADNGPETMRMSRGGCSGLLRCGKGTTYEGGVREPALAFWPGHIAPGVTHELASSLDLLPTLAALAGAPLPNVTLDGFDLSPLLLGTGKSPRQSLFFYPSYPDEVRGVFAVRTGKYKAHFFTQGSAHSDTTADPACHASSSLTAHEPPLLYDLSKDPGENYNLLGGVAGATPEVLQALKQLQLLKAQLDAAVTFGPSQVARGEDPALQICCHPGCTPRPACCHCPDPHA
Chain of Bile acid receptor (Homo sapiens) (Q96RI1 whole entry, looked up): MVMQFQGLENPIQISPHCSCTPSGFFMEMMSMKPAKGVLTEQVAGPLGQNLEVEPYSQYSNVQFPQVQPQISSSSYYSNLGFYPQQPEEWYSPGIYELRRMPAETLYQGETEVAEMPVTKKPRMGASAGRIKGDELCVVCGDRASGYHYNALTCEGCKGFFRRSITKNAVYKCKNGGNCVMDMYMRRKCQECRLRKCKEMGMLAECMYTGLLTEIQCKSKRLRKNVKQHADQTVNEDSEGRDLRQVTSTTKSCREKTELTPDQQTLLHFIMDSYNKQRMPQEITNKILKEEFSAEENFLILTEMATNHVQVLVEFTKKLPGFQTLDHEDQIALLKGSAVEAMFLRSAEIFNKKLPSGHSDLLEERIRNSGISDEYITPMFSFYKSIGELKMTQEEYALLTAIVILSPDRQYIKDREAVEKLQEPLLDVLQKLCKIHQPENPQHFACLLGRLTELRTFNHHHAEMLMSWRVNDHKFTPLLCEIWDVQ

Cc1nc(N=Nc2ccc(C(=O)O)cc2)c(COP(=O)(O)O)c(C=O)c1O
inactive: outcome [1] | outcome [2] | Potency [3] | outcome [4] | Potency [5] | Potency [6] | Potency [7] | Potency [8]

O=C1O/C(=C/Br)CCC1c1cccc2ccccc12 (stereo not given)
inactive: Potency [3] | outcome [4] | Potency [5] | Potency [6] | Potency [7] | Potency [8]

CCCCOc1cc(CC2CNC(=O)N2)ccc1OC (stereo not given)
inactive: Potency [3] | outcome [4] | Potency [5] | Potency [6] | Potency [7] | Potency [8]

CCCC[C@@]1(C2CCCC2)Cc2cc(OCC(=O)O)c(Cl)c(Cl)c2C1=O
inactive: Potency [3] | outcome [4] | Potency [5] | Potency [6] | Potency [7] | Potency [8]

O=C(O)C1CCCNC1 (stereo not given)
inactive: Potency [3] | outcome [4] | Potency [5] | Potency [6] | Potency [7] | Potency [8]

O=C(O)c1cc(=O)cc(C(=O)O)[nH]1
inactive: outcome [1] | outcome [2] | Potency [3] | outcome [4] | Potency [5] | Potency [6] | Potency [7] | Potency [8]

CCOC(=O)C12CC1/C(=N/O)c1ccccc1O2 (stereo not given)
inactive: Potency [3] | outcome [4] | Potency [5] | Potency [6] | Potency [7] | Potency [8]

c1ccc(C2CN3CCSC3=N2)cc1 (stereo not given)
inactive: Potency [3] | outcome [4] | Potency [5] | Potency [6] | Potency [7] | Potency [8]

CCCCCCCCCCCCCCSCC(=O)O
inactive: outcome [1] | outcome [2] | Potency [3] | outcome [4] | activation [9] 0.99% | Potency [5] | Potency [6] | Potency [7] | Potency [8]

O=C(O)C1CN(CCCP(=O)(O)O)CCN1 (stereo not given)
inactive: Potency [3] | outcome [4] | Potency [5] | Potency [6] | Potency [7] | Potency [8]

CO/N=C(\C(=O)N[C@@H]1C(=O)N2C(C(=O)O)=C(CSc3nc(=O)c(O)nn3C)CSC12)c1csc(N)n1 (stereo not given in full)
inactive: Potency [3] | outcome [4] | Potency [5] | Potency [6] | Potency [7] | Potency [8]

COC(=O)C(C)(N)Cc1ccc(O)cc1 (stereo not given)
inactive: Potency [3] | outcome [4] | Potency [5] | Potency [6] | Potency [7] | Potency [8]

CN1C2CCC1CC(OC(=O)c1c[nH]c3ccccc13)C2 (stereo not given)
inactive: Potency [3] | outcome [4] | Potency [5] | Potency [6] | Potency [7] | Potency [8]

CNc1ncnc2c1ncn2[C@H]1C[C@H](OP(=O)(O)O)[C@@H](COP(=O)(O)O)O1
inactive: Potency [3] | outcome [4] | Potency [5] | Potency [6] | Potency [7] | Potency [8]

N=S(=O)(O)Cc1noc2ccccc12
inactive: Potency [3] | outcome [4] | Potency [5] | Potency [6] | Potency [7] | Potency [8]

CC(N)=O
inactive: outcome [1] | outcome [2] | Potency [3] | outcome [4] | Potency [5] | Potency [6] | Potency [7] | Potency [8]

CN1C2CCC1CC(OC(=O)C(O)c1ccccc1)C2 (stereo not given)
inactive: Potency [3] | outcome [4] | Potency [5] | Potency [6] | Potency [7] | Potency [8]

OC[C@H]1NC[C@@H](O)[C@@H]1O
inactive: Potency [3] | outcome [4] | Potency [5] | Potency [6] | Potency [7] | Potency [8]

CCCn1c(=O)[nH]c(=O)c2[nH]cnc21
inactive: outcome [1] | outcome [2] | Potency [3] | outcome [4] | Potency [5] | Potency [6] | Potency [7] | Potency [8]

OCC1O[C@H](O)C(Cl)C(O)C1O (stereo not given in full)
inactive: Potency [3] | outcome [4] | Potency [5] | Potency [6] | Potency [7] | Potency [8]

O=C(O)c1cc2cc(Cc3cccnc3)ccc2o1
inactive: outcome [1] | outcome [2] | Potency [3] | outcome [4] | Potency [5] | Potency [6] | Potency [7] | Potency [8]

COC1(C2=NCCN2)COc2ccccc2O1 (stereo not given)
inactive: Potency [3] | outcome [4] | Potency [5] | Potency [6] | Potency [7] | Potency [8]

CN1CCC[C@H]1c1cccnc1
inactive: Potency [3] | outcome [4] | Potency [10] | Potency [11] | max response [12] 8.91% | Potency [5] | Potency [6] | Potency [7] | Potency [8]

NC(Cc1cccc(-c2ccccc2CP(=O)(O)O)c1)C(=O)O (stereo not given)
inactive: Potency [3] | outcome [4] | Potency [5] | Potency [6] | Potency [7] | Potency [8]

N#Cc1cc2nc(O)c(O)nc2cc1[N+](=O)[O-]
inactive: outcome [1] | outcome [2] | Potency [3] | outcome [4] | Potency [5] | Potency [6] | Potency [7] | Potency [8]

N[C@@H](Cc1cnc[nH]1)C(=O)O
inactive: outcome [1] | outcome [2] | Potency [3] | outcome [4] | Potency [5] | Potency [6] | Potency [7] | Potency [8]

NCCCNCCCCNCCCN
inactive: outcome [1] | outcome [2] | Potency [3] | outcome [4] | Potency [5] | Potency [6] | Potency [7] | Potency [8]

COc1ccc2c(c1)c(CC(=O)O)c(C)n2Cc1ccc(Cl)cc1
inactive: outcome [1] | outcome [2] | Potency [3] | outcome [4] | Potency [5] | Potency [6] | Potency [7] | Potency [8]

O=c1onc2n1-c1cc(Br)ccc1OC2
inactive: outcome [1] | outcome [2] | Potency [3] | outcome [4] | Potency [5] | Potency [6] | Potency [7] | Potency [8]
